# HPGD block: blocks human HPGD enzyme activity | P15428 | purified HPGD, NADH fluorescence kinetic, PGE2 substrate | Potency, µM, inactives show top-dose activity change, negative = inhibition, hits mostly inhibitors | actives 4.3% (n = 150,000) | AID 894; active = well fitted inhibition curve with a large enough effect, not every such curve was filed as active; inconclusive = small, poorly fitted or top-dose-only effect, or another doubt; inactive = no such curve, though single readings can be large or run the other way; also: potency is read from the fitted curve at half-maximal effect
#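 20 nM HPGD preincubated 15 min at room temperature with compound in 50 mM Tris-HCl pH 8, 0.01% Tween 20. Started with 1 mM NAD+ and 30 uM prostaglandin E2; NADH fluorescence (360/450 nm) read 5 times over 30-s intervals, last minus first.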
# ALDH1A1 block: blocks purified human ALDH1A1 activity; P00352; Purified ALDH1A1, NADH fluorescence, propionaldehyde substrate; Potency, µM (doses to about 75.3 µM), inactives show top-dose activity, negative = inhibition, actives largely listed as inhibitors; actives 7.3% (n = 220,000); AID 1030; active = well fitted inhibition curve with a large enough effect, not every such curve was filed as active; inconclusive = small, poorly fitted or top-dose-only effect, or another doubt; inactive = no such curve, though single readings can be large or run the other way;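 also: potency is read from the fitted curve at half-maximal effect; plate controls were no enzyme wells and a reference inhibitor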
# Target sequence (P00352 whole entry, looked up): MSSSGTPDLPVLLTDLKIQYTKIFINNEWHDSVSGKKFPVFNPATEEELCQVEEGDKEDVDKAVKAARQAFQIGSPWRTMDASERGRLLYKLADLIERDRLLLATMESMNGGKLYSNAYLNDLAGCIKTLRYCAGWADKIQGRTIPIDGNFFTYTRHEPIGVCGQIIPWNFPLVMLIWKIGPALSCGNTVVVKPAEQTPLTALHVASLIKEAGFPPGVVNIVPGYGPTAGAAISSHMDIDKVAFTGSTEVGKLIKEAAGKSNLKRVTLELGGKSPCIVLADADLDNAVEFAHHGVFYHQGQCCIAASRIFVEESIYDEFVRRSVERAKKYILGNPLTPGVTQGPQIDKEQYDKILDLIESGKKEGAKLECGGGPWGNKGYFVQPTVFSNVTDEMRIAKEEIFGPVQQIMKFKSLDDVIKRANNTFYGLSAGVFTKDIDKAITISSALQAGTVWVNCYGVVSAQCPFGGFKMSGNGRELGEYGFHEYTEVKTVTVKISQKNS
# PNC assembly inh: blocks assembly of the perinucleolar compartment. PC3M PTB-GFP, PNC prevalence imaging, 16 h; active compounds read low. activity change (PNC), negative = inhibition, % at 10 µM. actives 3.1% (n = 140,000). AID 2417;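 active = readout at or below -70, meaning at least 70% loss of cells showing the perinucleolar compartment, a nuclear body marking cancer cells; inconclusive = readout between -30 and a set limit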;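 also: plate controls were DMSO wells for no effect and camptothecin positive control wells for full effect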
#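 PC3M cells stably expressing PTB-GFP, 750–1000 cells/well, treated 16 h at 37 °C with compound (23 nl of library stock), in duplicate. After paraformaldehyde fixation and Hoechst stain, imaged at 20x; PNC prevalence scored by image analysis.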
# IMPase Li inh: cell-permeable IMPase inhibitors with lithium potentiation; CHO-M1 cells, IP1 TR-FRET (IP-One), carbachol + lithium; Potency, µM (top dose mostly 59.4 µM), without a hit: top-dose activity, negative = IMPase inhibition, usual class: inhibitors; AID 1457; actives 0.35% (n = 210,000);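 also: IP1 builds up when IMPase is blocked and the TR-FRET signal falls; potency is read from the fitted curve at half-maximal effect; plate controls were basal vehicle for no effect and high inhibitor control for full effect; nearly all actives have a fitted effect of over 50% in size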
#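 Test compounds were applied to CHO-M1 cells previously cultured for 16–30 h at 2000 per well. A small lithium amount accompanied them; after 30 min at 37C, IP1 was quantified by TR-FRET.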
# 12-hLO inh: 12-hLO (ALOX12) enzyme inhibition; P18054; purified 12-hLO, xylenol orange hydroperoxide absorbance; Potency, µM (highest dose often 57.1 µM), without a hit: top-dose activity change, negative = inhibition, actives largely listed as inhibitors; actives 0.12% (n = 150,000); also: potency is read from the fitted curve at half-maximal effect; nearly all actives have a fitted effect of over 55% in size
#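 Purified human 12hLO (150 nM final) was preincubated with compounds for 15 min at room temperature in 25 mM Hepes pH 7.0, 0.01% Triton X-100, then reacted with 40 uM arachidonic acid for 30 min. Hydroperoxide was detected with ferrous iron/xylenol orange.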
# IMPase inh: cell-permeable inhibitors of inositol monophosphatase (IMPase); AID 901; inhibition (IP1 accumulation), % at 46.1 µM; CHO-M1 cells, IP1 accumulation, HTRF TR-FRET ratio; 120,000 tested, under 10 active; P97697; active = well fitted curve in the direction sought with a large enough effect in the signal ratio, not every such curve was filed as active; inconclusive = small, poorly fitted or top-dose-only effect, or a change in a side signal; inactive = no such curve, though single readings can be large or run the other way; the % refers to the signal ratio;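 also: cells stimulated with carbachol in lithium chloride buffer; plate controls were DMSO basal wells for no effect and reference inhibitor wells for full effect; higher means more IMPase inhibition seen as more IP1 and lower FRET ratio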
# Target sequence (P97697 whole entry, looked up): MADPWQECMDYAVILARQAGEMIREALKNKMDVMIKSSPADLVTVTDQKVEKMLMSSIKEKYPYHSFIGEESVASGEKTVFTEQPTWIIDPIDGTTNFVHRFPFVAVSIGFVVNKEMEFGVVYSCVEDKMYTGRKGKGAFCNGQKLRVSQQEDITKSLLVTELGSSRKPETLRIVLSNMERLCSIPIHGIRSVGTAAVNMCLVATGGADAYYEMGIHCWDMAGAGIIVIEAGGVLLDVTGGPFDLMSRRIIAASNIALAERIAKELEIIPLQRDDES
#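 Elevated IP1 in lysates lowers TR-FRET signal (665/620 ratio and 620 channel reported). Cells were CHO-M1, given carbachol (50 uM as added) plus 50mM LiCl, pH 7.4, 30 min, 37C; compounds titrated up to 46 uM; AC50 by Hill equation.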
# * hit, by the source's call; ? = inconclusive; nt = not tested or not shown; [ ] = remark or other dose. A selection: hits, their analogues and other compounds. The true share with any hit is near 11%. Unless noted, calls follow the shape of the dose curve; as a rule, active = well fitted curve in the direction sought with a large enough effect; inconclusive = small, poorly fitted or top-dose-only effect, or another doubt; inactive = no such curve, though single readings can be large; an effect the other way counts as inactive or inconclusive. Unless noted, % is scaled to controls: 0 for no effect and ±100 for the full control effect.
SMILES,HPGD block,ALDH1A1 block,PNC assembly inh,IMPase Li inh,12-hLO inh,IMPase inh
Cc1cc(C(=O)OCC(=O)c2cccc([N+](=O)[O-])c2)c2cccc(C)c2n1,-21%,22µM*,101,12%[38.3 µM],13%,-1
Cc1cc(=O)oc2cc(O)c(CN(C)CC(=O)O)cc12,?,?,nt,3%,0%[11.4 µM],nt
Cc1noc(C)c1C(=O)N1CCC2(CCCN(C(=O)Nc3ccccc3)C2)CC1,-5%,3%,nt,5%,6%,nt
O=C(O)CCCCn1cnc2c(=S)nc[nH]c21,-14%,-13%[13.5 µM],nt,-2%,0%[11.4 µM],nt
CC(=O)Nc1ccc2c(c1)N(C(=O)CN(C)C)c1ccccc1CC2,-19%,-14%,19,44%[38.3 µM],7%,2
CCN(CC)C(=S)SCC(=O)NC12CC3CC(CC(C3)C1)C2,14µM*,4.5µM*,5,0%,-6%,nt
CC1CCc2c(sc(/N=C/N(C)C)c2C#N)C1 (stereo not drawn),nt,?,nt,2%,nt,nt
COc1ccc(-c2nn(CCC(=O)O)cc2CCC(=O)O)cc1,-17%,-8%,-9,-14%[38.3 µM],5%,-7
CCC(C)c1ccc(NC(=O)c2cccnc2)cc1 (stereo not drawn),-11%,?,1,25%[38.3 µM],-5%,7
Cc1ccc(NC(=S)NC(=O)c2ccccc2)cc1NC(=S)NC(=O)c1ccccc1,nt,3.5µM*,nt,nt,nt,nt
O=C(CSc1nc2cc(Cl)ccc2s1)N1CCCc2ccccc21,?,8.9µM*,22,6%,4%,12
COc1ccc2c(c1)C(=O)[C@H](OC(=O)NCc1ccco1)[C@@H](c1ccc(OC)c(Br)c1)O2,-3%,?,nt,3%,nt,nt
O=C(C[n+]1ccccc1)N1c2ccccc2Sc2ccccc21,nt,3.2µM*,nt,34%,nt,nt
Brc1cc2c(cc1/C=N/Nc1nc(N3CCCC3)nc(N3CCOCC3)n1)OCO2,-7%,14µM*,?,17%[38.3 µM],1%,8
CC(C)C12CN3CC(C(C)C)(CN(C1)C3c1ccc(Cl)cc1)C2=O (stereo not drawn),nt,nt,nt,nt,nt,-7
COc1cccc(C2C3=C(N=c4s/c(=C\c5ccccc5O)c(=O)n42)c2ccccc2CC3)c1OC (stereo not drawn),nt,?,nt,9%,nt,nt
CCOC(=O)Nc1ccc(OCc2nnc3c4ccccc4c(C)nn23)cc1,nt,0%,nt,16%,nt,nt
Cc1ccc(SCC2=NN(c3nc(C)cc(C)n3)C(=O)C2)cc1,nt,-2%,nt,1%,nt,nt
COc1ccc(S(=O)(=O)N2N=C(c3ccc(NS(C)(=O)=O)cc3)CC2c2ccco2)cc1 (stereo not drawn),nt,22µM*,nt,5%,nt,nt
Cc1cc2cc(CN(Cc3cccs3)S(=O)(=O)c3ccc4c(c3)OCCO4)c(=O)[nH]c2cc1C,-10%,0%,?,-3%,0%,-16
Cc1cnc(CNc2ncnc3ccc(-c4ccoc4)cc23)cn1,nt,?,nt,9%,nt,nt
O=C(CSCc1cnn(-c2ccccc2)c1-n1cccc1)NCc1ccccn1,nt,9%,nt,16%,nt,nt
O=C(c1ccc(S(=O)(=O)Cc2ccccc2F)c([N+](=O)[O-])c1)N1CCCCCC1,nt,-15%,nt,-2%,nt,nt
Cc1cc(C)[n+](C)n1CC(O)Cn1c2ccccc2c2ccccc21 (stereo not drawn),nt,7%,nt,17%,nt,nt
C=CCn1c(SCC(=O)c2cc(C)n(CCOC)c2C)nc2sc(C)c(C)c2c1=O,?,25µM*,-20,35%[38.3 µM],-8%,4
SMILES,HPGD block,ALDH1A1 block,PNC assembly inh,IMPase Li inh,12-hLO inh,IMPase inh
CC(C)CO/N=C1/C[C@@H](O)[C@@H](O)[C@@H]2[C@@H]3C(=O)N(Cc4ccc5c(c4)OCO5)C(=O)[C@H]3CC[C@@H]12,nt,8%[13.5 µM],nt,nt,nt,nt
CCOc1ccc(C(=O)Nc2ccc(-c3nc4ccccc4[nH]3)cc2)cc1[N+](=O)[O-],-1%,5%,-116*,6%,0%,nt
CNC(=O)CSc1nc2c(c(=O)n(C)c(=O)n2C)n1Cc1ccc(C)cc1,-16%,-4%,-2,3%,1%,-6
COc1ccc(NC(=S)Nc2cccc3cnccc23)cc1,-16%,25µM*,-10,-4%,0%,nt
COc1ccc(Oc2ncc3nc(C)c(=O)n(Cc4cccc(OC)c4)c3n2)cc1,nt,?,nt,23%,nt,nt
CC1CN(CCc2ccccc2)c2nc3c(c(=O)[nH]c(=O)n3C)n2C1 (stereo not drawn),-6%,-14%,28,5%[38.3 µM],-7%,-8
C=CCN(c1ccc(C(=O)N2CCCC2)cc1)S(C)(=O)=O,20µM*,-8%,-9,16%[38.3 µM],4%,1
N#CC1=C(SCC(=O)NCc2ccccc2)NC(=O)CC1c1ccco1 (stereo not drawn),-10%,8.9µM*,-3,37%[38.3 µM],3%,2[1.84 µM]
COc1ccc(OC)c(CCNC(=O)CSc2ccsc2[N+](=O)[O-])c1,nt,13µM*,nt,7%,nt,nt
CC(C)NC(=O)CSCc1c(F)cccc1Cl,16µM*,?,-7,8%,-2%,-7
O=C(CC(c1ccccc1)c1ccccc1O)N1CCCC1 (stereo not drawn),1.8µM*,-1%,-88*,37%[38.3 µM],-2%,-3
COc1ccc(-n2c(Cc3cccn3C)nnc2SCC(=O)Nc2ccc(Cl)cc2)cc1,-11%,4µM*,?,37%[38.3 µM],-15%,0
Cc1cc(C)nc(NS(=O)(=O)c2ccc(NC(=O)c3ccc(N4C(=O)CCC4=O)cc3)cc2)n1,0%,-2%,-102*,-11%,2%,nt
CCc1ccc(OCC(=O)OCC(=O)c2ccc3c(c2)NC(=O)CO3)cc1,-20%,-4%,5,19%[38.3 µM],10%,1
Nc1cc(N)nc(SCC(=O)NCC2CCCO2)n1 (stereo not drawn),-14%,1%,-2,2%[38.3 µM],-5%,9
C=CCOC(=O)C1=C(C)NC(SCC(=O)N(CC)CC)=C(C#N)C1c1ccco1 (stereo not drawn),18µM*,?,16,30%[38.3 µM],-1%,4
CC(C)=CCC/C(C)=C/CO/N=C1/C[C@@H](O)[C@@H](O)[C@@H]2[C@@H]3C(=O)N(C4CCCCC4)C(=O)[C@H]3CC[C@H]12,nt,-2%[13.5 µM],nt,nt,nt,nt
CC(C)OCCCNC(=S)Nc1ccc(S(N)(=O)=O)cc1,7.9µM*,1%,?,-10%,-3%,nt
O=C(Nc1cc2c(oc1=O)CCCC2=O)c1cccc(Cl)c1,-13%,?,-106*,-1%[38.3 µM],-1%,2
CC(=O)N1CCc2cc(S(=O)(=O)CCC(=O)NCc3ccco3)ccc21,nt,12%,nt,-11%,nt,nt
Cc1cc(C)c2cc3c(N)c(C(=O)N4CCc5ccccc5C4)sc3nc2c1,7.1µM*,4%,?,29%[38.3 µM],-3%,2[1.84 µM]
CCOC(=O)c1ccc(NC(=S)NCCC2=CCCCC2)cc1,14µM*,?,-10,17%,25µM*,5
Cc1ccccc1-c1ccc2ncnc(NCc3cccnc3)c2c1,nt,?,nt,22%,nt,nt

# Screening results (PubChem BioAssay)
